From PubChem BioAssay (NCATS)
A number with no mark means an inactive call. No rule for the calls is given here.
Potency is read from the fitted curve at half-maximal effect.

These compounds were tested on HIV-1 nucleocapsid protein NCp7 (binding to TG oligonucleotide) (assay: HIV Nucleocapsid (AID 346;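 also: potency is for inhibitors that block NC binding and lower polarization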)). Conditions: HIV-1 NC / fluorescein-TGTGTGTG probe, fluorescence polarization.
Summary of the method: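 Reagents dispensed (10 nM TG4xF, 100 nM HIV-1 NC), plates spun, compounds pin-transferred, then incubated 1 hr at room temperature before FP imaging. Buffer: Hepes pH 7.5, 250mM NaCl, 1uM ZnCl2, 100 uM TCEP, 5 mM 2-mercaptoethanol.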
In the case of `COc1ncc2nc(-c3ccc(F)cc3)c(=O)n(C)c2n1`, the Potency is reported as > 20 µM.
With `O=c1cnc2cnc(Nc3ccccc3)nc2n1C1CC1` the Potency was > 20 µM.
In the case of `COc1ccc(NC(=O)N2CCCC3(CCN(C(=O)c4cc(C(F)(F)F)cc(C(F)(F)F)c4)CC3)C2)cc1`, the Potency is reported as > 20 µM.
With `Cc1noc(C)c1-c1ccc2ncnc(Nc3ccccc3)c2c1` the Potency was > 20 µM.
In the case of `Cc1nc2cnc(OCc3ccccc3)nc2n(Cc2ccc(F)cc2)c1=O`, the Potency is reported as > 20 µM.
With `COc1ccc2[nH]cc(CCNc3ncncc3-c3ccccc3C(F)(F)F)c2c1` the Potency was > 20 µM.
In the case of `COc1ccc(-c2nc3cncnc3n(-c3ccccc3)c2=O)cc1`, the Potency is reported as > 20 µM.
In the case of `O=C(c1ccco1)N1CCC2(CC1)CCN(c1ccccn1)CC2`, the Potency is reported as > 20 µM.
In the case of `COc1ccccc1-c1cncnc1N(C)Cc1ccco1`, the Potency is reported as > 20 µM.
With `CN(Cc1ccco1)c1nc(-c2ccccc2Cl)nc2ccccc12` the Potency was > 20 µM.
With `CN(Cc1ccco1)c1cc(-c2cccc(C#N)c2)ncn1` the Potency was > 20 µM.
`COc1ccc(CNc2nc(-c3ccccc3CN(C)C)nc3ccccc23)c(OC)c1` was tested, and the Potency was > 20 µM.
For `COc1ccccc1CN1CC[C@@]2(CCCN(C(=O)c3ccncc3)C2)C1`, the Potency was > 20 µM.
With `CCNc1ncc2nc(-c3cc(F)cc(F)c3)c(=O)n(C[C@H]3CCCO3)c2n1` the Potency was > 20 µM.
For `COCCn1c(=O)c(-c2cccs2)nc2cnc(Oc3ccccc3)nc21`, the Potency was > 20 µM.
In the case of `O=C(c1cnccn1)N1CCC[C@@]2(CCN(Cc3nccs3)C2)C1`, the Potency is reported as > 20 µM.
For `Cc1nc2cnc(N3CCN(C)CC3)nc2n(CCC#N)c1=O`, the Potency was > 20 µM.
In the case of `COCCn1c(=O)c(-c2cccc(C#N)c2)nc2cnc(Oc3ccc(OC)cc3)nc21`, the Potency is reported as > 20 µM.
`Fc1ccc(Nc2ccnc(-c3ccccc3C(F)(F)F)n2)cc1` was tested, and the Potency was > 20 µM.
For `CN1CCN(c2ncc3nc(-c4cc(F)cc(F)c4)c(=O)n(C)c3n2)CC1`, the Potency was > 20 µM.
`COc1cccc(Nc2ncc3nc(-c4ccccc4)c(=O)n(Cc4cccs4)c3n2)c1` was tested, and the Potency was > 20 µM.
In the case of `O=c1c(-c2ccc(Cl)cc2)nc2cncnc2n1Cc1ccc(F)cc1`, the Potency is reported as > 20 µM.
`CN(C)c1nc(-c2cccc(NS(C)(=O)=O)c2)nc2ccccc12` was tested, and the Potency was > 20 µM.
With `c1cncc(-c2nc(N3CCNCC3)c3ccccc3n2)c1` the Potency was > 20 µM.
